Active and inactive are the calls of the source. How the calls were made is not given here.

This assay can be described thus: Brca1-Bard1 BiLC signal decrease – luminescence, single concentration, counter-screen for Mdm2/MdmX interaction inhibitor project, confirmation (AID 504668). To be noted: Brca1/Bard1 bimolecular luciferase complementation counterscreen, at 8 µM, hits give high values.
What is called inhibition is the change of the read-out against control, counted positive when it falls. For the compound `O=C(NC(CSCc1ccccc1)C(=O)N/N=C/c1ccc(O)cc1O)c1ccc([N+](=O)[O-])cc1` (stereo not given), the inhibition was 34.3% (active).

With `COc1ccc2[nH]c(C(=O)N/N=C/c3ccc(O)cc3O)cc2c1`, the inhibition is 31.2% (active). Take `O=C(Nc1ccc(OC(F)(F)F)cc1)Nc1cccc([N+](=O)[O-])c1`: the inhibition is 35.8% (active).

For the compound `CC(C)=CCc1c2c(c(O)c3c(=O)c4c(oc13)-c1cc(O)c(O)cc1OC4C=C(C)C)C=CC(C)(C)O2` (stereo not given), the inhibition was 34.4% (active). The value for `Cn1nc(-c2ccccn2)nc2c(=O)n(C)c(=O)nc1-2` was 33.8% (active); that for `Nc1nc(Cl)nc2c1ncn2C1CC(O)C(CO)O1` (stereo not given) was 25.6% (active). For the compound `CC(=O)NC(c1cccc([N+](=O)[O-])c1)c1ccc2cccnc2c1O` (stereo not given), the inhibition was 23.7% (active).

`Cc1ccc(S(=O)(=O)c2c(C)nn(C(C)(C)C)c2OC(=O)c2ccc(Br)o2)cc1`: the inhibition was 29.3% (active). As to `Cc1cccc(NC(=S)N(CCCN2CCCC2)Cc2cccn2Cc2ccc(Cl)cc2)c1`, the inhibition was 23.4% (active). `COc1ccc(N=Nc2ccc(O)c3ncccc23)cc1`: the inhibition is 31.7% (active). The value for `COc1cc(/C=C2\CC/C(=C\c3cc(OC)c(O)c(OC)c3)C2=O)cc(OC)c1O` was 25.6% (active); that for `C/C(=N\NC(=O)c1cc(-c2cccs2)nc2ccccc12)c1ccccn1` was 28.3% (active).

`COc1ccc2[nH]c3c(N4CCC(O)(c5cccc(C(F)(F)F)c5)CC4)ncnc3c2c1`: the inhibition is 32.1% (active). In the case of `C#CCOCCOCCOCCNc1nc(N2CCN(C(=O)CCCCCCCCCCNC(=O)Cn3cc(C[C@@H](C)O)nn3)CC2)nc(N2CCN(C(=O)CCCCCCCCCCNC(=O)[C@@H]([C@H](C)CC)n3cc(CCCCCN)nn3)CC2)n1`, the inhibition was 27.2% (active). The value for `C=C1CCC2[C@](C)(CO)[C@H](O)CC[C@@]2(C)[C@@H]1C/C=C1\C(=O)OC[C@H]1O` (stereo not given in full) was 27.2% (active); that for `CCC(=O)NC(c1ccc(C)cc1)c1cc(Cl)c2cccnc2c1O` (stereo not given) was 23.8% (active); that for `O=C(Nc1ccc(Cl)cc1)Nc1csc([N+](=O)[O-])c1` was 30.6% (active). For `CC[N+]1=C(C)C(C)(C)c2cc(C)ccc21`, the inhibition is 28.2% (active).

Consider `CCC(=O)Nc1cccc(C(=O)/C=C/c2ccccc2)c1`, for which the inhibition was 34.4% (active). Turning to `OC(CNCc1ccc(-c2ccccc2)cc1)c1ccccc1` (stereo not given), the inhibition is 26.9% (active). `Cc1ccc(/C=C2\SC(=S)N(CCCC(=O)N3CCOCC3)C2=O)cc1`: the inhibition was 30.5% (active). As to `O=C(/C=C/c1ccc(OCc2c(F)cccc2Cl)cc1)N1CCOCC1`, the inhibition is 27.7% (active). With `O=C(Oc1c(Cl)cc(Cl)c2cccnc12)c1cccs1`, the inhibition is 32.1% (active). On to `Cn1c(/C=C/c2ccc(Br)cc2)c([N+](=O)[O-])c(=O)n(C)c1=O`, for which the inhibition is 23.9% (active). Consider `CCC(=O)NC(c1cccs1)c1ccc2cccnc2c1O` (stereo not given), for which the inhibition was 23.3% (active).

For `Oc1c(C(c2ccc(Cl)cc2)N2CCCC2)cc(Cl)c2cccnc12` (stereo not given), the inhibition was 32.9% (active).

Turning to `CN(CC1CCCO1)S(=O)(=O)c1ccc(C(=O)Nc2nc(-c3ccccn3)cs2)cc1` (stereo not given), the inhibition is 27.4% (active). On to `Cc1ccc(O)c(CNCCNCc2cc(C)ccc2O)c1`, for which the inhibition was 32.6% (active).

Turning to `Cn1cc(C(=O)N/N=C/c2c(O)ccc3ccccc23)ccc1=O`, the inhibition is 27% (active). With `Cc1cc(C(=O)CCl)c(C)n1CCc1ccc(F)cc1`, the inhibition is 34.4% (active). As for `CCCCCCCCCCC[N+](C)(C)CC/C=C1/c2ccccc2Sc2ccc(Cl)cc21`, the inhibition is 28.6% (active).

For `O=S(=O)(CCSc1nc2ccccc2o1)c1nc2ccccc2s1`, the inhibition was 35.6% (active). Regarding `CC1CCN(CCCNC(=O)c2ccc3c(Cl)c4c(nc3c2)CCCC4)CC1`, the inhibition was 30.3% (active). The value for `COc1ccc(/C=C2/SC(=S)N(CCCC(=O)N3CCN(C)CC3)C2=O)cc1` was 31.7% (active). The value for `CN(Cc1cnc2nc(N)nc(N)c2n1)c1ccc(C(=O)N[C@@H](CCC(=O)O)C(=O)O)cc1` was 29.8% (active). For the compound `Cc1nnsc1C(=O)N/N=C/c1ccc2ccccc2c1O`, the inhibition was 30.1% (active).

For `O=C(N/N=C/c1cc([N+](=O)[O-])ccc1N1CCNCC1)c1ccc([N+](=O)[O-])cc1`, the inhibition is 32.1% (active). As to `CC(C)Cn1c(=O)c(C(=O)Nc2ccccc2S(N)(=O)=O)c(O)c2ccccc21`, the inhibition is 26.4% (active).

For the compound `CCN(CC)Cc1c(O)ccc2c1O/C(=C\C=C\c1ccccc1)C2=O`, the inhibition is 25.3% (active). As for `O=Cc1[nH]c2ccccc2c1N(C(=O)CCl)c1ccc([N+](=O)[O-])cc1`, the inhibition was 25.5% (active).
